The full ranking holds about 39,000 sequences; the median of “fluorescence intensity (a.u.)” is about 4,300, and the highest 2% start at about 39,000. The entries come from a sample that favours the highest values as a whole.

The experiment concerns the target T1, OsSMF1 (Oryza sativa, UniProt Q6ZLB0 1-436).
T1 sequence: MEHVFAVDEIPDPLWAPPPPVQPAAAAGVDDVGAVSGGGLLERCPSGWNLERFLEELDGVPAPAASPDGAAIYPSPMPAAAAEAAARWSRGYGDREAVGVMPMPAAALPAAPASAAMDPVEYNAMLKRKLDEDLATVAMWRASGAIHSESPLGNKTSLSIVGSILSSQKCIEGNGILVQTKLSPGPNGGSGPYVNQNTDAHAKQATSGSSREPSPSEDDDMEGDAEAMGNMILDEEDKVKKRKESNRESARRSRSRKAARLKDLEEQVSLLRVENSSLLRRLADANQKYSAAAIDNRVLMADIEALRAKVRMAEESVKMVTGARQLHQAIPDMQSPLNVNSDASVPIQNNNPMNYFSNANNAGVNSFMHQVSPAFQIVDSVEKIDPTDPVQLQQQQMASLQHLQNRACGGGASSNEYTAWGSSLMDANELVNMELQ
As to the kind of experiment: protein-binding microarray (RPBM); PBS, 2% BSA, 51.3 ng/ul salmon testes DNA, 50 uM zinc acetate, 200 nM TF, 25 C, 1 h; high values mean tight binding. The note with it: protein: recombinant; tags: N-terminal polyhistidine and DsRed monomer fusion (pET32a); chain copies: 2; label: CyDye5-dUTP incorporated in the synthesized complementary strand; 3' TTTTT single-stranded linker to array surface; dsDNA, one strand shown. Put shortly: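 An Axon 4000B scanner gave the binding signal as per-feature fluorescence intensity in arbitrary units. This followed washing of a custom Agilent array that had been incubated for 1 h at 25 °C with 200 nM protein in PBS, 2% BSA, salmon testes DNA and 50 µM zinc acetate. The proteins were transcription factors fused at the N-terminus to polyhistidine and DsRed, expressed in E. coli BL21-CodonPlus and purified on Ni–NTA.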
For the sequence “GACCCACGCCTTCGGGTCCACATGTCATAGCCTATCCACCCGGAGTCACCTAGTGCAG”, the binding signal was 3550 fluorescence intensity (a.u.). As to “GGGGCCACATCGTCAGTGAAACGGACGGGTATAGGGTTAGCGGAGTCACCTAGTGCAG”, the binding signal is 3270 fluorescence intensity (a.u.).

Turning to “GTTCGGTTTCGCGGTCAAGCGCGTGACGTGAGGTCGCCCACGGAGTCACCTAGTGCAG”, the binding signal is 5720 fluorescence intensity (a.u.). On to “TGCACACCCAGGTTGAAGACGACAATGACGAGCTCGGGCGCGGAGTCACCTAGTGCAG”, for which the binding signal was 3330 fluorescence intensity (a.u.).

In the case of “TGAACACGAACGCGACGCTTCTTCTGTCACGTACGCCCGTCGGAGTCACCTAGTGCAG”, the binding signal was 3200 fluorescence intensity (a.u.). In the case of “GAATTGCCACGTAGGCGCCACGTCATATGAAGACCGAGTCCGGAGTCACCTAGTGCAG”, the binding signal was 45500 fluorescence intensity (a.u.). As for “TCCGTGACACCGTGACAGCGTGGACGTTCATAACCTTCCACGGAGTCACCTAGTGCAG”, the binding signal was 9010 fluorescence intensity (a.u.).

With “AGAATTTTGCAGACCGAGGCTTGGCCACCGAGGCGCAAGCCGGAGTCACCTAGTGCAG”, the binding signal was 3790 fluorescence intensity (a.u.). As to “AAGGTAGGTTGTAGAACTGATGATCTGTCAATGGTGAAATCGGAGTCACCTAGTGCAG”, the binding signal was 4940 fluorescence intensity (a.u.). With “ATCCCATCGCGCCACGCGAGCTCGATCGATCGAGGTGTGTCGGAGTCACCTAGTGCAG”, the binding signal was 3490 fluorescence intensity (a.u.).

Consider “GCGCCCCATCCACGCGTCATGCATCCACGTCGGGGCTGCACGGAGTCACCTAGTGCAG”, for which the binding signal was 11600 fluorescence intensity (a.u.). As to “GATCTAGCCGACTCGATCCCGCCGATGACGATTCCATCCCCGGAGTCACCTAGTGCAG”, the binding signal was 39300 fluorescence intensity (a.u.). As for “ATGTGACTACCACCTCTAAATTTATCTATTTTATTCACTCCGGAGTCACCTAGTGCAG”, the binding signal is 18600 fluorescence intensity (a.u.).

Regarding “ACGGTCACGGTCCGGCCGCTCTACACGTACGTAGTACGTGCGGAGTCACCTAGTGCAG”, the binding signal is 25100 fluorescence intensity (a.u.). “CGTCGTGCCTACGGGCCGTTCGCGTGTCGTGTCGGCCCAACGGAGTCACCTAGTGCAG”: the binding signal is 3850 fluorescence intensity (a.u.).

With “AATAAATAGGCCTGACGTGAGGCCCACTCGCCACGTCAGCCGGAGTCACCTAGTGCAG”, the binding signal is 44900 fluorescence intensity (a.u.). The same measure for “CAGGTGGTGGTGGCCATTAGTTAGTGGCAAATGTGGAAGGCGGAGTCACCTAGTGCAG”: 3220 fluorescence intensity (a.u.); for “TTATATATCCCTGATAGCTGATTAGTTGGCACATCAGCATCGGAGTCACCTAGTGCAG”: 3210 fluorescence intensity (a.u.); for “TCGCCCGCGCCCACTGACACGTGGGGCCCGGCACGTGGGCCGGAGTCACCTAGTGCAG”: 11500 fluorescence intensity (a.u.). With “GCTTGCTTGCTTGCATCCTCCTCACATTCACCACGAGGTTCGGAGTCACCTAGTGCAG”, the binding signal was 3670 fluorescence intensity (a.u.). Regarding “GATCAAGGAGGCCGTGGCGGACAGGGAGTGCGGGGTGGATCGGAGTCACCTAGTGCAG”, the binding signal is 3360 fluorescence intensity (a.u.). Then “TTTTATTTCTACTGCCACGTAGGTGCCACGTCAACGCCACCGGAGTCACCTAGTGCAG”, with 49800 fluorescence intensity (a.u.); and “CTTGTTTGATCAAACCGATGCGACGCAGAGAGAGAGAGGTCGGAGTCACCTAGTGCAG”, with 39400 fluorescence intensity (a.u.).

Regarding “GCCACCCTCAGCCACTGGCCATCCGTGGGCCCCACCATCCCGGAGTCACCTAGTGCAG”, the binding signal is 22500 fluorescence intensity (a.u.). Then “AAAGGATGATATTTATTCGATCCTTGTTCGAATGTAGACTCGGAGTCACCTAGTGCAG”, with 55700 fluorescence intensity (a.u.); and “AGCGGCGTCGTCTCGGCGGTGGCCGGTGCCACGGCGGCGGCGGAGTCACCTAGTGCAG”, with 6200 fluorescence intensity (a.u.); and “TCGCCCGCACGTGGCCCTCCTCTCCTCCCTCCCACCTCGTCGGAGTCACCTAGTGCAG”, with 3380 fluorescence intensity (a.u.). The same measure for “CTCATGATGGCTTTATCAATATCAAGATTTGATGACTCAGCGGAGTCACCTAGTGCAG”: 15400 fluorescence intensity (a.u.). Then “CCACATCGGATGCCACGTCAGCCCTAGCCACATCAGCGCACGGAGTCACCTAGTGCAG”, with 38500 fluorescence intensity (a.u.); and “CTCTAAATTTGTGCAGATGTGTCACCTAGATCCCTGAACTCGGAGTCACCTAGTGCAG”, with 4340 fluorescence intensity (a.u.). For the sequence “AGCCAGCCCAAAAGCCACGCCGTCCACTCCATCTCCGCCTCGGAGTCACCTAGTGCAG”, the binding signal was 48000 fluorescence intensity (a.u.).

On to “TTCTATTTTCGCATGTGGCATTTGTGGCTGCTTGCTAGACCGGAGTCACCTAGTGCAG”, for which the binding signal was 3690 fluorescence intensity (a.u.). For the sequence “CTATGACGGGTCGAAAACGGAACCCGTCAAAGATGAGTTACGGAGTCACCTAGTGCAG”, the binding signal is 18300 fluorescence intensity (a.u.). Consider “CAACACCCAACCCCAATTGGTCGCGGTGGGTCGGACGGACCGGAGTCACCTAGTGCAG”, for which the binding signal is 34900 fluorescence intensity (a.u.).

Regarding “CGTCGAACCGGCGGCGGCCCGCGCCACCCACCCTACCCGCCGGAGTCACCTAGTGCAG”, the binding signal is 49100 fluorescence intensity (a.u.).

Turning to “CAAAAGTTTTGACGTGTCACATCGGATATACGGACACACACGGAGTCACCTAGTGCAG”, the binding signal was 10800 fluorescence intensity (a.u.). For the sequence “TTTGAAAATAATACTCCCTCCGTTTCATAATATAAGTGATCGGAGTCACCTAGTGCAG”, the binding signal was 3260 fluorescence intensity (a.u.).

Consider “TTAATTATTAAATTCTTTTCACTGTCTACTACTTGTTCCGCGGAGTCACCTAGTGCAG”, for which the binding signal is 22300 fluorescence intensity (a.u.). As to “AAAATTCGAATCAGGCGGAGCCACCTCACCTCGCCGCGGCCGGAGTCACCTAGTGCAG”, the binding signal was 5020 fluorescence intensity (a.u.).

With “ACAACAGCTCGATCCATCCACGCGCGCGTGACGGCTCGGCCGGAGTCACCTAGTGCAG”, the binding signal is 4690 fluorescence intensity (a.u.). Take “TTTGCGAACGTAATTCCATTAATTAAACACACGTCTATATCGGAGTCACCTAGTGCAG”: the binding signal was 3220 fluorescence intensity (a.u.). For the sequence “CGCCATGGGAGCACTCCCCATCTTGTCCTCTACCGCCGCGCGGAGTCACCTAGTGCAG”, the binding signal was 3250 fluorescence intensity (a.u.).

The record behind these values is publication PMC7819943, “Rice protein-binding microarrays: a tool to detect cis-acting elements near promoter regions in rice”.
